Records with an inconclusive call do not appear. A call without a number means that no potency is given here. Values without a mark were called inactive. The source made the active and inactive calls. Calls come from the whole dose curve; as a rule, active = well fitted inhibition curve with a large enough effect; inconclusive = small, poorly fitted or top-dose-only effect; inactive = no such curve, though single readings can be large or run the other way.
Potency is the fitted concentration of half-maximal effect.

The nature of this test: P-glycoprotein substrates identified in KB-3-1 adenocarcinoma cell line, qHTS therapeutic library screen (AID 1346986). Note: nearly all actives have a fitted effect of over 60% in size.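 Note: potency is for cytotoxicity meaning loss of cell viability.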 Conditions: KB-3-1 parental cells viability, CellTiter-Glo, 72 h; series mostly up to 44.5 µM; activity change, negative = cytotoxicity: at the top concentration. In short, it runs like this:
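Viability read by CellTiter-Glo after 72 h compound exposure in dose-response of KB-3-1 and KB-8-5-11 (P-gp-high) cells. Hits needed AC50 < 10 uM, >50% maximum response and curve class -1.1 to -2.4. Cherry-picks retested ± tariquidar, including pcDNA/MDR-19 HEK-293 pair.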
In general terms: Quantitative high-throughput screening tests each substance at several concentrations.
Regarding `CCCCCCCCCCCCc1ccc(S(=O)(=O)Nc2nncs2)cc1`, the Potency result was “inactive”.

With `C[C@@]12C[C@@]3(O)O[C@@H](O1)[C@]1(COC(=O)c4ccccc4)[C@@H]3C[C@@]12O[C@@H]1O[C@H](CO)[C@@H](O)[C@H](O)[C@@H]1O`, the result was inactive.

Regarding `C=C1C[C@@]2(O)O[C@@]3(C[C@H]2C(C)C)[C@H](C)CC[C@H]13`, the outcome was inactive.

`Cc1cnc(Nc2ccc(N3CCN(C)CC3)cc2)nc1Nc1cccc(S(=O)(=O)NC(C)(C)C)c1`: the Potency is 3.26 µM (active).

Consider `O=c1[nH]c(=O)n([C@H]2C[C@@H](O)[C@@H](CO)O2)cc1C=CBr`, for which the outcome was inactive.

On to `CC(=O)C1=C(O)C=C2Oc3c(C(C)=O)c(O)c(C)c(O)c3C2(C)C1=O` (centres undefined), for which the outcome was inactive.

As for `CC(C)N(CC[C@H](c1ccccc1)c1cc(CO)ccc1O)C(C)C`, the result was inactive.

Regarding `COc1ccc([C@@H]2CNC(=O)C2)cc1OC1CCCC1`, the result was inactive.

In the case of `CNC(=O)Nc1ccc(-c2nc(N3CC4CCC(C3)O4)c3cnn(C4CCC5(CC4)OCCO5)c3n2)cc1`, the Potency is 0.0411 µM (active).

In the case of `CC(=O)N[C@H]1[C@@H]([C@H](O)[C@H](O)CO)OC(C(=O)O)=C[C@@H]1N=C(N)N`, the outcome was inactive.

Turning to `CC(C)(C)c1nc2c3cc[nH]c(=O)c3c3cc(F)ccc3c2[nH]1`, the Potency is 7.31 µM (active).

As to `CON=C(C(=O)N[C@@H]1C(=O)N2C(C(=O)O)=C(CSC(=O)c3ccco3)CS[C@H]12)c1csc(N)n1`, the result was inactive.

On to `CC(=O)O[C@H]1C[C@@H]2CC[C@H]3[C@H]4C[C@H]([N+]5(C)CCCCC5)[C@@H](OC(C)=O)[C@@]4(C)CC[C@@H]3[C@@]2(C)C[C@H]1[N+]1(C)CCCCC1`, for which the outcome was inactive.

With `Cc1ccc2nc(NCCN)c3ncc(C)n3c2c1`, the Potency is 5.17 µM (active).

Take `CCc1cc(C(C)=NOCc2ccc(C3CCCCC3)c(C(F)(F)F)c2)ccc1CN1CC(C(=O)O)C1`: the outcome was inactive.

For `Cc1cn([C@@H]2O[C@H](CO)[C@@H](O)[C@H]2F)c(=O)[nH]c1=O`, the outcome was inactive.

As to `O=C(Nc1ccc(Oc2ccnc3[nH]ccc23)c(F)c1)c1cccn(-c2ccc(F)cc2)c1=O`, the outcome was inactive.

In the case of `CC1(C)O[C@@H]2C[C@H]3[C@@H]4CCC5=CC(=O)C=C[C@]5(C)[C@@H]4[C@@H](O)C[C@]3(C)[C@]2(C(=O)CO)O1`, the result was inactive.

With `Cc1cc(C(=O)NOCCO)c(Nc2ccc(I)cc2F)n(C)c1=O`, the “activity change, negative = cytotoxicity” value is 2.99%.

Regarding `OCc1ccccc1O[C@@H]1O[C@H](CO)[C@H](O)[C@H](O)[C@H]1O`, the result was inactive.

On to `Cc1ccccc1C(=O)Nc1ccc(C(=O)N2CCCC(O)c3cc(Cl)ccc32)c(C)c1` (centres undefined), for which the result was inactive.

On to `COc1ccc(Nc2cc(-c3cnc(N)nc3)nc(N3CCOCC3)n2)cn1`, for which the Potency was 1.46 µM (active).

As to `O=C(O)CCCCC(CCSCc1ccccc1)SCc1ccccc1` (centres undefined), the outcome was inactive.

`Cc1noc(-c2ccc(CSCCC(=O)O)cc2)c1NC(=O)OC(C)c1ccccc1Cl` (centres undefined): the outcome was inactive.

With `CCCCC(=O)O[C@]1(C(=O)CO)[C@@H](C)C[C@H]2[C@@H]3CCC4=CC(=O)C=C[C@]4(C)[C@@]3(F)[C@@H](O)C[C@@]21C`, the result was inactive.

Consider `COc1cc(C)c(C=CC(C)=CC=CC(C)=CC(=O)O)c(C)c1C`, for which the outcome was inactive.

On to `C[N+]1(C)[C@@H]2C[C@@H](OC(=O)C(O)(c3cccs3)c3cccs3)C[C@H]1[C@@H]1O[C@@H]12`, for which the result was inactive.

As for `CC1(C)[C@H](O[C@H]2O[C@H](C(=O)O)[C@@H](O)[C@H](O)[C@H]2O[C@@H]2O[C@H](C(=O)O)[C@@H](O)[C@H](O)[C@H]2O)CC[C@@]2(C)[C@H]1CC[C@]1(C)[C@H]2C(=O)C=C2[C@H]3C[C@@](C)(C(=O)O)CC[C@]3(C)CC[C@]21C`, the result was inactive.

In the case of `C[C@H](O)[C@@H]1C(=O)N2C(C(=O)O)=C(S[C@@H]3CN[C@H](CNS(N)(=O)=O)C3)[C@@H](C)[C@@H]12`, the outcome was inactive.

Regarding `CN[C@H]1[C@@H](O)[C@@H]2O[C@@H]3O[C@H](C)CC(=O)[C@]3(O)O[C@@H]2[C@@H](NC)[C@H]1O`, the outcome was inactive.

In the case of `NC1=N[C@H]2[C@H](CS[C@H]2CCCCC(=O)O)N1`, the “outcome” value was “inactive [at 17.4 µM]”.

In the case of `COC(=O)[C@@H]1CC2=CC(=O)CC[C@]2(C)[C@@]23O[C@@H]2C[C@@]2(C)[C@H](CC[C@@]24CCC(=O)O4)[C@@H]13`, the result was inactive.

Regarding `O=C(C[C@@H]1CC=CCCC(=O)O[C@H](c2ccccc2)CNC1=O)NCc1ccc(Cl)cc1`, the result was inactive.

Take `CON=C(C(=O)N[C@@H]1C(=O)N2C(C(=O)O)=C(Cn3ccc(=N)n3CCO)CS[C@H]12)c1csc(N)n1`: the outcome was inactive.
